Shown are actives, neighbours in structure and some others; about 4.8% of the full set was active somewhere.
ATXN2 expr inh: Primary qHTS for Inhibitors of ATXN expression. Potency, µM (titrated, usually from 57 µM), for inactives: at the highest dose activity change, negative = inhibition, most hits filed as inhibitors. AID 1745845, 2022. HEK-293 ATXN2-luciferase reporter, luminescence, 24 h. actives 0.72% (n = 360,000); further: potency means the concentration at half of the fitted maximal effect; on the % scale 0 is the no-effect control and ±100 the full control effect; nearly all actives have a fitted effect of over 55% in size
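qHTS (up to 57 uM final) was run with 24 h compound exposure of reporter cells at 37 °C. Each well was multiplexed: SteadyGlo luminescence measured ATXN2-luciferase expression after a fluorogenic Gly-Phe-AFC viability readout (25 uM final).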
IL1B secr inh: qHTS for Inhibitors of Inflammasome Signaling: IL-1-beta AlphaLISA Primary Screen; THP-1 LPS/ATP IL-1B secretion, AlphaLISA, 16 h; stronger effect = lower value; activity change, % at 57.5 µM; actives 4.7% (n = 360,000); AID 743279, 2014; in the data active means activity change below about -50%; inconclusive means mostly about -30% to -49%; further: on the % scale 0 is the no-effect control and ±100 the full control effect
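THP-1 cells pretreated 1 hr with compounds (up to 57.5 uM final), then stimulated with LPS (250 ng/mL final) plus ATP (1.25 mM final); secreted IL-1B measured by AlphaLISA after 16 hr, decreased signal indicating inhibition.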
USP2a block: qHTS Assay for Inhibitors of Ubiquitin-specific Protease USP2a Using CHOP2 as the Reporter; Ubiquitin carboxyl-terminal hydrolase 2 (Homo sapiens), O75604; USP2 core, Ub-CHOP2 coupled fluorogenic reporter, 485/531; Potency, µM (series often up to 38.3 µM), for the others: at the highest dose activity change, negative = inhibition, hits mostly inhibitors; actives 0.01% (n = 330,000); AID 463254, 2010;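 further: potency means the concentration at half of the fitted maximal effect; plate controls were DMSO wells for no effect and full inhibition by NEM control for full effect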
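Cell-free coupled assay: 10nM USP2 core preincubated 30min RT with compound in Tris-HCl pH 8.0/CaCl2/CHAPS buffer, then 25nM Ub-CHOP2 and 25nM reporter substrate; fluorescence (Ex 485/Em 531) read after 60min RT, normalized to NEM inhibition, concentration-response curves fitted.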
USP1-UAF1 inh: Inhibitors of USP1/UAF1: Primary Screen; Ubiquitin carboxyl-terminal hydrolase 1 (Homo sapiens), O94782; recombinant USP1/UAF1, Ub-Rhodamine cleavage fluorescence; Potency, µM (highest dose often 57.1 µM), without a hit: top-dose activity change, negative = inhibition, actives largely listed as inhibitors; actives 0.23% (n = 390,000); further: potency means the concentration at half of the fitted maximal effect; on the % scale 0 is the no-effect control and ±100 the full control effect; nearly all actives have a fitted effect of over 60% in size
Target sequence (O94782 whole entry, looked up): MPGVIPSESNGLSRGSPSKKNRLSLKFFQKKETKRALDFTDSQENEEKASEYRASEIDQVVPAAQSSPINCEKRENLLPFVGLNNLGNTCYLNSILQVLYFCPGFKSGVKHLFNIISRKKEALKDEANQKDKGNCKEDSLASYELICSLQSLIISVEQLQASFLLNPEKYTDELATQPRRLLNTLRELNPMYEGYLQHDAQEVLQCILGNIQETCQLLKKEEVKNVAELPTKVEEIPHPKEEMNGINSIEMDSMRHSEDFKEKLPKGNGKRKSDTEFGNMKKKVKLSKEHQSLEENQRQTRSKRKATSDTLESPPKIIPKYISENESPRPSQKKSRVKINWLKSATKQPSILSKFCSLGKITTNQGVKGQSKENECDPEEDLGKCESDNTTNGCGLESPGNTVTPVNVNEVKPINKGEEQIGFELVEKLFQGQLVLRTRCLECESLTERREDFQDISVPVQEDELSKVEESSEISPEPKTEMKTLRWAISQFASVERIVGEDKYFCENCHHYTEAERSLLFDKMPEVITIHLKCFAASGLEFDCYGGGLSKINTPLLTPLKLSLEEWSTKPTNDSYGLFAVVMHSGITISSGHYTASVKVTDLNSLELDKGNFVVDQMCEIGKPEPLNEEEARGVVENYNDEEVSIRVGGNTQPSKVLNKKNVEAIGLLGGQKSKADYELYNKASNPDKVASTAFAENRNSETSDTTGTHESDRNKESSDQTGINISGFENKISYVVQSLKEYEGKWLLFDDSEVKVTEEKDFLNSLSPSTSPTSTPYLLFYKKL
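USP1/UAF1 complex (1 nM) preincubated 15 min at room temperature with compound, then Ub-Rho substrate (150 nM final) added. Kinetic fluorescence at 480/540 nm over 6 reads at 60 s intervals; 50 mM HEPES pH 7.8, 0.5 mM EDTA, 0.1 mg/ml BSA, 1 mM TCEP, 0.01% Tween-20.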
S2 tox: Viability Counterscreen for Primary qHTS for Inhibitors of ATXN expression; S2 cells (HEK-293 line with an ATXN2-luciferase reporter) viability, CellTiter-Fluor protease fluorescence, 24 h; actives 0.49% (n = 400,000); Potency, µM (doses to about 56.7 µM), most hits filed as cytotoxic; further: potency means the concentration at half of the fitted maximal effect; nearly all actives have a fitted effect of over 40% in size
* marks the source's active call; other numbers are inactive results; i = inactive; ? = inconclusive; . = no result shown. Unless noted, the call rests on the fitted dose curve; in most records, active means well fitted curve in the direction sought with a large enough effect; inconclusive means small, poorly fitted or top-dose-only effect, or another doubt; inactive means no such curve, though single readings can be large; an effect the other way counts as inactive or inconclusive.

SMILES | ATXN2 expr inh | IL1B secr inh | USP2a block | USP1-UAF1 inh | S2 tox
Cc1nc2cc(C(=O)O)ccc2n1-c1ccc(C(C)C)cc1 | 19% | . | . | -11% | i
CCOC(=O)C1=C(CN2CCSCC2)NC(=O)NC1c1ccc2c(c1)OCO2 (centres undefined) | 1% | -5 | 3% | -12% | i
CCc1ccccc1NC(=O)c1ccccc1Sc1ccc([N+](=O)[O-])cc1Cl | -18% | -55* | -4% | -5% | i
O=C(Nc1ccc2c(c1)N(C1CCCC1)C(=O)c1ccccc1S2)c1ccccc1 | 21% | . | . | 8% | ?
COc1cc(OC)c(OC)cc1CN1CCOc2ccc(CN3C[C@@H](C)O[C@@H](C)C3)cc2C1 | . | . | . | . | i
COC(=O)[C@@H]1CCCN1C(=O)c1c(OC)cc(=O)n2c1CCN(Cc1cc(OC)ccc1F)CC2 | . | . | . | . | i
COC(=O)C1CCN(Cc2ccc3c(c2)CN(C(=O)c2cc4cc(F)ccc4[nH]2)CCO3)CC1 | . | . | . | . | i
O=C1C(N2CCOCC2)=C(n2nnc3ccccc32)C(=O)c2ccccc21 | 22µM* | -78* | -4% | 14µM* | 20µM*
COc1cc(C(=O)NS(=O)(=O)c2ccccc2C)ccc1Cc1cn(C)c2ccc(NC(=O)OC3CCCC3)cc12 | 39µM* | . | -17% | . | i
CCCOc1ccc(C(=O)Nc2ccc(CN3CCOCC3)cc2)cc1 | -9% | -21 | 2% | -6% | i
Cn1cc(C2=C(c3c4n(c5ccccc35)CCC(CN)C4)C(=O)NC2=O)c2ccccc21 (centres undefined) | 24µM* | . | . | . | .
CCCCCCCCN1C(=O)[C@H](CC(=O)N2CCOCC2)C[C@@]2(C(=O)OCC)CCCC=C12 | ? | -25 | . | . | ?
CCOC(=O)/C(=C\c1ccc(N2CCC(c3ccccc3)=N2)cc1)C(C)=O | 12% | ? | . | 28µM* | i
COc1ccc(N2CCN(C(=O)CSc3nnc4c(C)cc5ccc(C)c(C)c5n34)CC2)cc1 | -4% | -66* | 0% | -4% | i
Cn1c(=O)c2sccc2n2c(CCC(=O)NCc3ccc(F)cc3)nnc12 | -5% | . | . | -3% | i
COc1ccc(C2=CC3=C(Br)C(=O)C(C)(OC(=O)c4ccco4)C(=O)C3=CO2)cc1 (centres undefined) | -13% | 1 | 6% | 25µM* | i
CCCN(CCC)CCNC(=O)Cn1cnc2sc(C)c(S(=O)(=O)N3CCN(c4ccccc4OC)CC3)c2c1=O | 4% | . | . | -10% | i
Cc1ccc(C)c(-n2c(N)c(C#N)c3nc4ccccc4nc32)c1 | -4% | . | . | -26% | .
N#Cc1ccccc1COC(=O)c1ccc2c(c1)OCCO2 | 30% | -50* | 2% | -4% | i
CC(=O)Nc1cccc(-c2cc(C)c3cc4c(cc3n2)OCO4)c1 | 35% | -51* | -1% | -15% | i
CC(C)CCNC(=O)C(CC(C)C)N(Cc1ccc2c(c1)OCO2)C(=O)c1snc(C(N)=O)c1N (centres undefined) | -21% | -57* | 4% | -18% | i
O=c1[nH]c(=O)n([C@H]2C[C@@H](O)[C@@H](CO)O2)cc1I | 0% | . | . | . | .
O=C(CCNC(=O)c1ccc(Br)cc1)Nc1ccccc1N1CCCCC1 | 6% | -80* | -5% | -20% | i
OC[C@@H]1CN(Cc2cccnc2)C[C@H](n2cnc3c(N4CCN(c5ccccc5)CC4)ncnc32)O1 | -19% | -79* | . | . | i
COC(=O)c1oc2ccccc2c1NC(=O)CN1CCCC1 | 4% | -9 | 2% | -9% | i
Cc1ccc(-c2nnc(Nc3ccccc3O)c3ccccc23)cc1 | -11% | . | . | 8% | i
COc1cc(=O)n2c(c1C(=O)NCc1ccco1)CCN(Cc1cccc(C(F)(F)F)c1)CC2 | . | . | . | . | i
CCN1C[C@@H]2[C@@H]3C(=O)N(Cc4ccccc4)C(=O)[C@@H]3[C@](C)(C1=O)N2C(=O)c1ccc(Cl)c(Cl)c1 | -10% | ? | . | -17% | ?
COc1ccc(C(=O)NCC(=O)OCCOc2ccc(Cl)cc2)cc1OC | 8% | -56* | 2% | -11% | i

Screening results as filed in PubChem BioAssay.
